From publication PMC4336329 (PLoS ONE, 2015)
The campaign covered roughly 310,000 compounds. About 14,000 (4.5%) showed an effect of 50% or more. Effects have a minus sign here. Only a selection was taken, and strong results are over-represented in it overall.

Target: human ether-à-go-go-related gene (hERG) potassium channel (human, UniProt Q12809)
Assay: primary screen, population patch clamp on CHO cells stably expressing hERG; higher = less effect of the substance
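Also: peak tail current of the secondary pulse compared with the same well before compound.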

Sequence of human ether-à-go-go-related gene (hERG) potassium channel (Q12809 whole entry, looked up): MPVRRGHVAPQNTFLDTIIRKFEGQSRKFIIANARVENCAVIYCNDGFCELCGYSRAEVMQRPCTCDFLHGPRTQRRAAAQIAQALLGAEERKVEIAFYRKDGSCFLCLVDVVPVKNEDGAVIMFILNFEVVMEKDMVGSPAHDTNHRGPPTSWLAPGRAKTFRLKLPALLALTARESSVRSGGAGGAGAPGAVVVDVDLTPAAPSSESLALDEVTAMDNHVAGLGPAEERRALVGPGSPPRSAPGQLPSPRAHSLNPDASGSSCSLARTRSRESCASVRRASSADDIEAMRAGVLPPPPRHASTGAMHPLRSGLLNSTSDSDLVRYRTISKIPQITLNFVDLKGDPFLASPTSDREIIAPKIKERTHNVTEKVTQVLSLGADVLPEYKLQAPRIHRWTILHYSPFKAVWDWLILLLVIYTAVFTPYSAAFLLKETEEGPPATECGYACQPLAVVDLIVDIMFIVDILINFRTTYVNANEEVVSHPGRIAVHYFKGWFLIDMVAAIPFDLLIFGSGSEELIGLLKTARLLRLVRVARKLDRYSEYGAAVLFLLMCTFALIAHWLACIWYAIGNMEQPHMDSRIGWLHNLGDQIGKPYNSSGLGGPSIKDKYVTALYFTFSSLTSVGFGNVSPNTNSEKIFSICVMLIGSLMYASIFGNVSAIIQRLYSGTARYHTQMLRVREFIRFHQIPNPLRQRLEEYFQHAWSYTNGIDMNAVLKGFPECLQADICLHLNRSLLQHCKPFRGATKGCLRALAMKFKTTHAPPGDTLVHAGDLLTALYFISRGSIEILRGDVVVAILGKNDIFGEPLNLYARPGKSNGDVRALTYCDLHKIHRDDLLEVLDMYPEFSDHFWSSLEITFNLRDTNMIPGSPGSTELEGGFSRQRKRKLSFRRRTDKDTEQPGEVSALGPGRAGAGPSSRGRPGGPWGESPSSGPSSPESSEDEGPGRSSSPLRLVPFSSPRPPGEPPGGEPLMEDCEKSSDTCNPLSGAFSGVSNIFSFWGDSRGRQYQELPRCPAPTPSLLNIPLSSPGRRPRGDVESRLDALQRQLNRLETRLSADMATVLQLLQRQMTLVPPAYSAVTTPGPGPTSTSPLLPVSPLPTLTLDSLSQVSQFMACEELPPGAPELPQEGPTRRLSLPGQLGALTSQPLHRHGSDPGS

SMILES	hERG current change (%, negative = inhibition) at 10uM
COc1ccc(/C=N/N2CCN(Cc3ccccc3)CC2)cc1	-2.63%
CCOc1ccc(C(=O)OCCN(C)C)cc1.Cl	-10.3%
COc1cccc(C(=O)NN2C(=S)N(c3ccccc3)C(=O)C2CC(N)=O)c1 (stereo not drawn)	16.2%
CCN(c1ccccc1)S(=O)(=O)c1ccc(C(=O)N(CCCN(C)C)c2nc3cc4c(cc3s2)OCO4)cc1.Cl	-57.4%
S=C(NCc1ccc(Cl)c(Cl)c1)Nc1ccc2c(c1)OCO2	-6.19%
CCOC(=O)C(Sc1nnc(-c2ccncc2)o1)C(C)=O (stereo not drawn)	27.7%
Cc1cc(C(=O)CN2CCCC2)c(C)n1-c1ccc(Cl)cc1	7.43%
Cc1[nH]c2ccccc2c1C(=O)CN1CCCC1	5.09%
Cc1ccc(NC(=O)N2CCN(C(=O)c3ccco3)CC2)cc1Cl	-2.38%
O=C(Nc1ccccc1)c1cc(S(=O)(=O)N2CCCCC2)ccc1N1CCOCC1	1.08%
O=C(CCN1CCCCC1)c1ccc2c(c1)OCO2	-0.169%
Cc1ccc(S(=O)(=O)N2CCC(Oc3ccc(-n4cnnn4)cc3)CC2)cc1	0.934%
COc1cc(-c2noc(CCCC(=O)NCc3ccco3)n2)cc(OC)c1OC	-12.1%
Cc1cc(C)cc(NC(=O)CN2CCC(NC(=O)c3cccc(F)c3)CC2)c1	-39%
O=C(NCCCc1ccncc1)C1CCC(=O)N(Cc2cccc(F)c2)C1 (stereo not drawn)	-14.5%
Cc1cccc(OCCOC(=O)c2ccc(F)c(S(=O)(=O)N3CCOCC3)c2)c1	-18.1%
O=C1CC(N(O)c2ccccc2)C(=O)N1c1cc(Cl)cc(Cl)c1 (stereo not drawn)	16.2%
O=C(Cn1nc(Cc2ccncc2)c2ccccc2c1=O)N1CCN(C(=O)c2ccco2)CC1	-26.7%
COc1ccc(C2c3[nH]c4ccccc4c3CCN2CCCn2cccn2)c(C)c1C (stereo not drawn)	-9.49%

SMILES	hERG current change (%, negative = inhibition) at 10uM
O=C(NC(=S)NNS(=O)(=O)c1ccc(Cl)cc1)c1cccnc1	18.6%
COc1ccc(Cl)cc1C(=O)OCC(=O)NCCNC(=O)COC(=O)c1cc(Cl)ccc1OC	-71.6%
CC(C)Cc1nc2oc3c(=O)[nH]cnc3c2c2c1CCC2	-7.29%
CNC(=O)c1cc2cc(Br)ccc2s1	10.1%
O=C(CN1CCN(c2ccc(F)cc2)CC1)NCc1ccc(F)cc1	-43.9%
Cc1nn(Cc2nnc(SCC(=O)Nc3ccc(Cl)cc3)n2C)c(C)c1[N+](=O)[O-]	-22.9%
O=[N+]([O-])c1ccc(N2CCN(S(=O)(=O)c3ccccc3)CC2)c2cccnc12	-76.8%
CCCc1ccc(OCC(=O)Nc2cc(S(=O)(=O)CC)ccc2O)cc1	-58.1%
COC(=O)Cn1c(=NC(=O)c2cc(OC)c(OC)c(OC)c2)sc2cc(OC)ccc21	1.18%
CC(CNC(=O)c1cc(COc2ccc3ncccc3c2)on1)c1ccccc1 (stereo not drawn)	9.51%
COc1cc(C(=O)Nc2nc(-c3ccc(F)cc3)cs2)ccc1OCC(=O)N1CCOCC1	-53.3%
COc1ccc(N(C(=O)c2ccc(F)cc2)C2=CC3CCC(C2)N3C)cc1.Cl (stereo not drawn)	-71.5%
Cc1ccc(C2N(c3nccs3)C(=O)C3CCCN32)cc1 (stereo not drawn)	-4.54%
CC(c1nc2ccccc2c(=O)[nH]1)N1CCN(C)CC1 (stereo not drawn)	-5.2%
CCC(C)COC(=O)C(C#N)c1nc2ccccc2nc1N1CCCCC1 (stereo not drawn)	-1.25%
COc1ccc(-c2c3c(=O)n(C)c(=O)n(C)c3cn2N2CCOCC2)cc1	-52.3%
N#Cc1nc(-c2ccc(OCc3ccccc3)cc2)oc1NCc1ccco1	7.75%
Nn1c(SCc2cccc(F)c2)nnc1-c1cccnc1	9.33%
Cc1oc(-c2ccccc2)nc1CS(=O)CC(=O)N1CCc2ccccc2C1 (stereo not drawn)	-20.5%

SMILES	hERG current change (%, negative = inhibition) at 10uM
CC(=O)Nc1ccc(/C=N/N2CCCCC2)cc1	16.5%
CN1CCN(S(=O)(=O)c2ccc(=O)[nH]c2)CC1	7.85%
O=C(CN1CCN(S(=O)(=O)c2ccc(F)c(F)c2)CC1)Nc1ccccc1C(=O)NC1CC1	-72.3%
O=S(=O)(c1cccc(-c2nnc(-c3cccnc3)o2)c1)N1CCCCC1	-25%
CCOC(=O)CNC(=O)Nc1ccccc1C(=O)OC	15.1%
Cc1cc(C(C)(C)C)ccc1OCCOCCN1CCCC1	-44.5%
O=C(N=Nc1c(O)[nH]c2ccccc12)c1ccc2c(c1)OCO2	6.09%
O=C(COc1coc(CN2CCN(c3ccc(F)cc3)CC2)cc1=O)NC1CCCC1	-53.1%
CCOCCCNCc1cc(Br)ccc1OCc1ccccc1	-68.1%
O=C(NCCN1C(=O)S/C(=C\c2cccs2)C1=O)c1ccc(=O)[nH]c1	-15.5%
CC1CCN(CCc2nc3ccccc3[nH]2)CC1	-63.7%
O=C(C1CCC1)N1CCN(S(=O)(=O)c2ccc([N+](=O)[O-])cc2)CC1	-62.6%
COC(=O)c1cccc(S(=O)(=O)N2CCOCC2)c1	6.61%
CCOC(=O)C1CCCN(C(=O)/C=C/c2ccc(OC)cc2)C1 (stereo not drawn)	-23.6%
O=C(C1CCCN(c2ncnc3c2nc2n3CCCCC2)C1)N1CCN(c2ccc(Cl)cc2)CC1 (stereo not drawn)	-54.8%
COc1ccc(/C=C2\CCn3c2nc2cc(C(=O)O)ccc2c3=O)cc1	9.07%
CCN(CC)C(=O)/C(=C\c1cccc([N+](=O)[O-])c1)NC(=O)c1ccco1	-24%
O=C(Nc1nncs1)Oc1ccccc1	8.98%
Cn1c2ccccc2c2nnc(N/N=C/c3ccc(O)cc3)nc21	-0.978%
